CBX7 AlphaScr = CBX7 chromodomain binding inhibitors, primary screen, biochemical, AlphaScreen. normalised signal (fraction of DMSO) (no concentration beside the values). AlphaScreen His6-CBX7 / biotin-H3K27me3 peptide binding; stronger effect = lower value. AID 1224903, 2016. Chromobox protein homolog 7 (Homo sapiens), O95931. 66,000 compounds, 1.1% hits; in the data active means normalised signal below about 0.5
Target sequence (O95931 whole entry, looked up): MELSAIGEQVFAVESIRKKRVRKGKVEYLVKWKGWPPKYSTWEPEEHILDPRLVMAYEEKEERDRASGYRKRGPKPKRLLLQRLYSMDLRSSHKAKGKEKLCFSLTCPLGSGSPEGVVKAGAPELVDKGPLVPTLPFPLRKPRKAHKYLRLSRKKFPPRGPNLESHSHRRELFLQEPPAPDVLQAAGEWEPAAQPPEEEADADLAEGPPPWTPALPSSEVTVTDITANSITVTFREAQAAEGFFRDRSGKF
Hits are given with their value; – = inactive. The full list was thinned out, with hits kept by preference.

SMILES	CBX7 AlphaScr
COc1ccc2[nH]c(C)c(CCNCc3ncc[nH]3)c2c1	0.18
Clc1ccc(C2CC(c3cccnc3)Nc3ncnn32)cc1 (centres undefined)	–
COc1ccc(OC)c(CNCCc2c(C)[nH]c3ccc(OC)cc23)c1	–
O=C(Nc1ccc(Br)cc1C(=O)c1ccccc1Cl)c1ccc(Oc2ccccc2)cc1	–
CCOc1ccccc1CN(CCc1ccc2c(c1)OCO2)Cc1ccc(F)c(F)c1	0.47
COc1ccc(CNCCc2c(C)[nH]c3ccc(OC)cc23)c(F)c1	–
COc1ccccc1/C=C/c1nc2ccccc2c(=O)n1-c1ccc(C)cc1	–
COc1ccc2[nH]c(C)c(CCNCc3ccc(OC(F)(F)F)cc3)c2c1	0.42
COc1ccc2[nH]c(C)c(CCNCc3cccc(C(F)(F)F)c3)c2c1	0.2
CCn1cc(C(=O)N2CC3CC(C2)c2cccc(=O)n2C3)c(=O)c2ccc(C)nc21 (centres undefined)	–
COc1ccc(NC(=O)CN2C(=O)C(C)N=C(c3ccccc3)c3cc(Cl)ccc32)cc1OC (centres undefined)	–
CCOc1ccc(CN(CCc2ccc3c(c2)OCO3)Cc2ccccc2)cc1	–
COc1ccc2[nH]c(C)c(CCNCc3ccc4ccccc4n3)c2c1	–
COc1ccc2[nH]c(C)c(CCNCc3cccc(F)c3)c2c1	–
COc1ccc(F)c(CNCCc2c(C)[nH]c3ccc(OC)cc23)c1	0.37
COc1cccc(CN2CCN(Cc3ccc(F)cc3)CC2)c1	–
CCCCc1ncc(CNCCc2c(C)[nH]c3ccc(OC)cc23)[nH]1	–
COc1ccc2[nH]c(C)c(CCNCc3ccc(F)cc3)c2c1	–
O=C1CSC(c2ccc3c(c2)OCO3)c2c(-c3ccccc3)nn(-c3ccccc3)c2N1 (centres undefined)	–
CCOc1ccccc1CN(CCc1ccc2c(c1)OCO2)Cc1ccccc1OC	–
Cc1ccccc1CN1C(=O)CN=C(c2ccccc2)c2ccccc21	–
CCOc1cc(CNCCc2c(C)[nH]c3ccc(OC)cc23)ccc1OC	–
CCOC(=O)c1c(C)n(CCCOC(C)C)c2ccccc12	–
CCOC(=O)c1c(CN2CCC(C(=O)OCC)(c3ccccc3)CC2)n(C2CCCCC2)c2cc(Br)c(O)cc12	–
COc1ccc2[nH]c(C)c(CCNCc3cccc(OC)c3OC)c2c1	–
